The record followed here is PubChem BioAssay (NCI).

Compounds without any hit were thinned out: in the full panel of roughly 83,000, 20% have a hit.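 Activity criterion: percent growth below 10, measured after cells in 96-well plates were exposed to a single compound concentration for 48 hours.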 Values without a mark were called inactive. Activity calls are given as the source filed them.

Some test systems named below: NCI-H23 lung; NCI-H226 lung; NCI-H322M lung; HOP-62 NSCLC; NCI-H460 lung; HOP-92 NSCLC; NCI-H522 lung; A549/ATCC NSCLC; 786-0 renal; COLO 205 colon; DU-145 prostate; K-562 leukemia; MALME-3M melanoma; MDA-MB-231 breast; RXF 393 renal; SF-268 CNS; SF-295 CNS; SF-539 CNS; UACC-257 melanoma; M14 melanoma.
Common to all, as to assay: NCI-60 one-dose screen, 48 h (100 = growth as untreated, 0 = no growth, -100 = all killed)
Common to all, as to conditions: 10 µM unless noted

Take `CCCNC(=O)Oc1ccc(/C(=C(\C)c2ccccc2)c2ccc(OCCN3CCCCC3)cc2)cc1`: the growth with NCI-H23 lung was 79.4%; in the experiment on NCI-H226 lung, 89.5%; in the experiment on NCI-H322M lung, 83.3%; in the experiment with HOP-62 NSCLC it was 81.9%; in the experiment with NCI-H460 lung, 66.7%; in the experiment on HOP-92 NSCLC it was 80.7%. Besides, the growth in the experiment with NCI-H522 lung was 103%; in the experiment with A549/ATCC NSCLC, 62.2%; in the experiment on 786-0 renal it was 35.8%; with COLO 205 colon, 38%; with DU-145 prostate it was 87.9%; with K-562 leukemia it was 10.2%. Moreover, the growth in the experiment with MALME-3M melanoma was 61.3%; in the experiment on MDA-MB-231 breast it was 81.9%; in the experiment on RXF 393 renal, 64.4%; with SF-268 CNS it was 72.6%; in the experiment with SF-295 CNS it was 55%; in the experiment with SF-539 CNS, 37.5%. Besides, the growth is -14.1% (active) with UACC-257 melanoma and 14.1% in the experiment with M14 melanoma.
Take `CCCCCCOc1ccc(/C=N/Nc2cc(C)nc3ccc(Br)cc23)cc1`: the growth was 14% in the experiment on NCI-H23 lung; 71.1% in the experiment on NCI-H226 lung; -73.7% (active) in the experiment on NCI-H322M lung; -65.4% (active) in the experiment on HOP-62 NSCLC; -72% (active) in the experiment with NCI-H460 lung; 34.5% with HOP-92 NSCLC. Also, the growth with NCI-H522 lung was -61.4% (active); in the experiment on A549/ATCC NSCLC, -59.5% (active); in the experiment on 786-0 renal, -87.7% (active); in the experiment with COLO 205 colon, -51.8% (active); in the experiment with DU-145 prostate, -82.9% (active); with K-562 leukemia, -64.5% (active). In addition, the growth with MALME-3M melanoma was -82.3% (active); in the experiment on MDA-MB-231 breast it was -88.9% (active); in the experiment with RXF 393 renal, -97.3% (active); in the experiment on SF-268 CNS it was -1.78% (active); in the experiment on SF-295 CNS, -83.3% (active); with SF-539 CNS, -84.8% (active). The results for the growth with UACC-257 melanoma and in the experiment on M14 melanoma were 117% and -44.4% (active), respectively.
On to `CC(C)NC(=O)N1C(=O)CCC1NNC(=O)c1ccc([N+](=O)[O-])cc1` (centres undefined), for which the growth in the experiment on NCI-H23 lung is 89.8%; in the experiment with NCI-H226 lung it was 104%; with NCI-H322M lung, 96.3%; in the experiment with HOP-62 NSCLC, 106%; with NCI-H460 lung, 121%; in the experiment on HOP-92 NSCLC, 109%. Also, the growth with NCI-H522 lung was 93.1%; in the experiment with A549/ATCC NSCLC, 104%; in the experiment on 786-0 renal, 98.5%; in the experiment with COLO 205 colon, 112%; with DU-145 prostate, 103%; with K-562 leukemia, 98.6%. The growth is 101% in the experiment on MALME-3M melanoma; 108% in the experiment with MDA-MB-231 breast; 123% in the experiment with RXF 393 renal; 100% with SF-268 CNS; 105% in the experiment with SF-295 CNS; 97.7% in the experiment on SF-539 CNS. In addition, the values for the growth in the experiment with UACC-257 melanoma and in the experiment on M14 melanoma were 111% and 100%, respectively.
Take `Cc1ccc(C(=O)Nc2ccccc2C(=O)N/N=C(\c2ccccc2)c2ccccn2)cc1`: the growth in the experiment on NCI-H23 lung is 32.6%; with NCI-H226 lung, 30.3%; with NCI-H322M lung it was 33.4%; with HOP-62 NSCLC, 14.5%; in the experiment on NCI-H460 lung, 5.43% (active); with HOP-92 NSCLC, 52.7%. Further, the growth was 24.1% with NCI-H522 lung; 17.2% in the experiment on A549/ATCC NSCLC; -17.1% (active) in the experiment on 786-0 renal; 14.1% in the experiment with COLO 205 colon; 22.7% in the experiment on DU-145 prostate; 19.9% with K-562 leukemia. For the same compound, the growth is 37.9% in the experiment with MALME-3M melanoma; 34.4% in the experiment on MDA-MB-231 breast; 40.4% with RXF 393 renal; 20.2% with SF-268 CNS; 23% in the experiment with SF-295 CNS; 8.97% (active) with SF-539 CNS. Further, in the experiment on UACC-257 melanoma, the growth is 8.34% (active).
With `CCOC(=O)C1=C(C)NC(C)=C(C(=O)OCC)C1c1cc(Br)c(O)c(OC)c1`, the growth in the experiment with NCI-H23 lung is 34.3%; in the experiment on NCI-H226 lung, 32.7%; in the experiment with NCI-H322M lung it was 55.3%; with HOP-62 NSCLC, 31.8%; in the experiment with NCI-H460 lung it was 18.7%; with HOP-92 NSCLC, 16.3%. In addition, the growth with NCI-H522 lung is -37.5% (active); with A549/ATCC NSCLC, 33.2%; in the experiment with 786-0 renal, 29.1%; with COLO 205 colon, 104%; with DU-145 prostate, 20.8%; with K-562 leukemia, 25.5%. Moreover, the growth with MALME-3M melanoma is 33.3%; with MDA-MB-231 breast, 53.7%; in the experiment with RXF 393 renal, -26.6% (active); with SF-268 CNS, 54.9%; in the experiment with SF-295 CNS, 16.2%; with SF-539 CNS, 22.8%. Also, the values for the growth in the experiment on UACC-257 melanoma and in the experiment with M14 melanoma were 59.1% and 3.03% (active), respectively.
In the case of `CC(=O)c1cccc(NS(=O)(=O)c2cccc(C(=O)Nc3ccc(Br)cc3)c2)c1`, the growth with NCI-H23 lung was 29.4% [25 µM]; with NCI-H226 lung, 49.3% [25 µM]; in the experiment with NCI-H322M lung, 73.4% [25 µM]; with HOP-62 NSCLC, 68.9% [25 µM]; in the experiment on NCI-H460 lung, 63.4% [25 µM]; in the experiment on HOP-92 NSCLC it was 33.9% [25 µM]. Also, the growth in the experiment on NCI-H522 lung was 48.8% [25 µM]; in the experiment with A549/ATCC NSCLC it was 58% [25 µM]; with 786-0 renal it was 56.2% [25 µM]; in the experiment with COLO 205 colon, 61% [25 µM]; in the experiment on DU-145 prostate it was 75.4% [25 µM]; in the experiment with K-562 leukemia, 33% [25 µM]. Further, the growth is 42.1% [25 µM] in the experiment on MALME-3M melanoma; 73.8% [25 µM] with MDA-MB-231 breast; 61.5% [25 µM] in the experiment with RXF 393 renal; 51.4% [25 µM] in the experiment with SF-268 CNS; 27.3% [25 µM] in the experiment on SF-295 CNS; 65.3% [25 µM] with SF-539 CNS. For the same compound, the growth is 36.4% [25 µM] in the experiment with UACC-257 melanoma and 51.7% [25 µM] in the experiment on M14 melanoma.
Take `C=C1C(=O)O[C@H]2[C@H]1CC/C(COC(=O)NCCc1c[nH]c3ccc(Cl)cc13)=C\CC[C@@]1(C)O[C@@H]21`: the growth is 13.8% in the experiment with NCI-H23 lung; 30.7% with NCI-H226 lung; 81.6% in the experiment on NCI-H322M lung; 64.6% in the experiment on HOP-62 NSCLC; 17.5% in the experiment with NCI-H460 lung; -71% (active) with HOP-92 NSCLC. For the same compound, the growth in the experiment on NCI-H522 lung is -80.1% (active); in the experiment with A549/ATCC NSCLC, 56.5%; with 786-0 renal it was -78.7% (active); in the experiment with COLO 205 colon, -70.9% (active); in the experiment with DU-145 prostate it was -87.8% (active); in the experiment on K-562 leukemia, -13.2% (active). The growth with MALME-3M melanoma is -84.4% (active); with MDA-MB-231 breast, -70.5% (active); with RXF 393 renal, -93.6% (active); with SF-268 CNS it was -71% (active); with SF-295 CNS, 75.4%; with SF-539 CNS it was -63.8% (active). The growth was -11.6% (active) with UACC-257 melanoma and -54.8% (active) with M14 melanoma.
